The nature of this test: NALP1 inflammasome inhibitors in reconstituted yeast, colorimetric, S. cerevisiae, triplicate retest (AID 2071). Conditions: S. cerevisiae NALP1/ASC/caspase-1 growth, X-gal OD620, 72 h, stronger effect = higher value; at 10 µM unless noted.

The values that follow come from PubChem BioAssay AID2071 (Sanford-Burnham Center for Chemical Genomics, 2009).

The whole screen tested about 280,000 compounds, of which about 1,700 (0.61%) were called active. Only a selection was taken, and actives are over-represented in it overall. Unmarked numbers belong to inactive results. No stated cut-off is given here; in the data, active means inhibition mostly above about 24% (no sharp cut-off); inactive means mostly below about 32%.

In the case of `COc1ccc(NCCc2ccccn2)cc1`, the inhibition (commonly the drop in the measured response relative to a control, in per cent) is 8.9%.

Consider `O=C(CN1CCCCCC1)Nc1ccc(Br)cc1[N+](=O)[O-]`, for which the inhibition is -4.1%.

As for `COc1ccc(CCNC(=O)C(=O)NCC2OCCN2S(=O)(=O)c2cccs2)cc1OC` (stereo not given), the inhibition was 0.8%.

In the case of `CCOCCCNC(=O)C(NC(=O)c1ccccc1O)c1ccccc1` (stereo not given), the inhibition was -7.8%.

For `CCCCNC(=O)CSc1nc2n[nH]c(C)c2c(=N)n1-c1cccc(Cl)c1C`, the inhibition was -3.5%.

In the case of `COc1ccc(C2C(C(C)=O)=C(O)C(=O)N2Cc2cccnc2)cc1` (stereo not given), the inhibition is 33.6% (active).

On to `CC(=O)Nc1ccc(NC(=O)CS(=O)(=O)c2cn(CC(=O)N3CCCCC3)c3ccccc23)cc1`, for which the inhibition was 5.8%.

In the case of `Cc1cc(NC(=O)c2ccccc2C)no1`, the inhibition was 17%.

With `Cn1c(SCC(=O)c2ccc(F)cc2)nnc1-c1ccccn1`, the inhibition is 4.2%.

Take `C=CS(=O)c1sc(Cl)c(N2CCOCC2)c1[N+](=O)[O-]` (stereo not given): the inhibition was 37.6% (active).

For `Cc1nc(NCc2ccccc2)c(C(N)=O)c2c1COC(C)(C)C2`, the inhibition was 37.7% (active).

Turning to `Cc1ccccc1C(=O)NC(=S)NC1CC1`, the inhibition is 12.2%.

In the case of `CCOCCCNC(=O)C(NC(=O)Cc1c[nH]c2ccccc12)c1ccc(OC)cc1` (stereo not given), the inhibition is 6.3%.

Turning to `Cc1ccc(S(=O)(=O)N2CCN=C2SCc2c(F)cccc2Cl)cc1`, the inhibition was 14.5%.

Take `O=C(NCc1cccs1)C1CCN(S(=O)(=O)c2ccc3c(c2)OCCO3)CC1`: the inhibition is -1.6%.

For the compound `O=C(CCCCCn1c(=S)[nH]c2ccsc2c1=O)NC1CCCCC1`, the inhibition is -20.3%.

Regarding `O=C(CN1CCN(C(=O)C2CCCO2)CC1)Nc1c(Cl)cccc1Cl` (stereo not given), the inhibition was 17.6%.

On to `COc1cccc(-n2c(SCC(=O)NC3CCCCC3)nc3n[nH]c(C)c3c2=N)c1`, for which the inhibition was -7.2%.

Regarding `Cc1cccc(NC(=O)c2ccc(S(=O)(=O)N(C)CC3CCCO3)cc2)c1C` (stereo not given), the inhibition is 15.7%.

For `Cc1ccc(NC(=O)c2cc3ccccc3o2)cc1`, the inhibition was 8.6%.

Regarding `COc1ccc(N(C)C(=O)C2CCN(S(=O)(=O)c3cccc4nsnc34)CC2)cc1`, the inhibition is 9.7%.

As to `CCOCCCNC(=O)C(NC(=O)c1ccc(=O)[nH]c1)c1ccc(Cl)cc1` (stereo not given), the inhibition was 38.8% (active).

As to `COc1ccccc1C(=O)COC(=O)CNS(=O)(=O)c1ccc(NC(C)=O)cc1`, the inhibition was 16.9%.

As to `CC1(C)Cc2cccc(OCC(=O)NCc3ccccc3)c2O1`, the inhibition was -5.5%.

Take `O=C(NC(=S)Nc1ccc(Cl)cc1Cl)C1CC1`: the inhibition was 10.6%.

Turning to `COCc1c(N)c(C)nc(Cl)c1C#N`, the inhibition is -22.9%.

Consider `CCOCCCNC(=O)C(NC(=O)CNC(=O)c1ccccc1)c1ccc(OC)cc1` (stereo not given), for which the inhibition was -2.8%.

Consider `CC(C)(C)c1ccc(NC(=O)NCc2ccco2)cc1`, for which the inhibition is 21.4%.

Consider `COc1ccc(-n2nc(C(=O)NCC(=O)N3CCN(c4ccccc4OC)CC3)c3ccccc3c2=O)c(OC)c1`, for which the inhibition is 20.4%.

With `O=C(NCCCc1ccccc1)C(=O)NCC1OCCN1S(=O)(=O)c1ccccc1` (stereo not given), the inhibition was -4.3%.

As to `CCOCCCNC(=O)C(NC(=O)CNC(=O)c1ccccc1)c1ccc(C)cc1` (stereo not given), the inhibition is 38.2% (active).

As for `O=C(NCc1ccc(Cl)cc1)C1CCN(S(=O)(=O)c2cccs2)CC1`, the inhibition is 4%.

Take `O=C(NCC(=O)N1CCN(c2ncc(C(F)(F)F)cc2Cl)CC1)c1ccc(Br)o1`: the inhibition is 6.1%.

Regarding `Cc1[nH]n(C(N)=S)c(=O)c1N=Nc1ccc(Cl)cc1Cl`, the inhibition is 0.4%.

Regarding `COc1ccc(-c2c(C#Cc3ccccc3)c3ccccc3n2C)cc1`, the inhibition is 15.3%.

`CC(C)(C)NC(=O)NCc1ccco1`: the inhibition was 41.4% (active).

For the compound `Cc1nc(Cl)c(C#N)c2c1CCCC2`, the inhibition is 41.9% (active).

As for `CCOCCCNC(=O)C(NC(=O)c1ccc(=O)[nH]c1)c1ccc(C)cc1` (stereo not given), the inhibition is -4%.

In the case of `COC(=O)c1ccc2c(C(C)(C)O)c(C(C)(C)O)[nH]c2c1`, the inhibition is 2.7%.

As to `O=C(Nc1cccc(Cl)c1Cl)c1ccccc1NC(=O)C1CC=CCC1C(=O)O` (stereo not given), the inhibition was 11%.

With `CCCN1C2CCCC1CC(NC(=O)NC13CC4CC(CC(C4)C1)C3)C2` (stereo not given), the inhibition was 13.5%.

In the case of `COc1cccc(C(C(=O)NC2CCCC2)N(C(=O)c2ccco2)c2cccc(C(C)=O)c2)c1OC` (stereo not given), the inhibition was 24.9%.

On to `CCCn1c(CCNc2nc(-c3ccc(OC)cc3)cs2)nc2ccccc21`, for which the inhibition is -2.4%.

As for `O=C(Cc1ccc(F)cc1)NC1CCCC1`, the inhibition was 9.3%.

In the case of `O=C(CSc1ncnc2c1nnn2Cc1ccc(F)cc1)NC1CCCC1`, the inhibition is 23.4% (active).

For `O=C(CSc1ncnc2c1oc1ccccc12)NC1CCCC1`, the inhibition is 15.8%.

For `COc1ccc(-c2cc(C(=O)N(C)Cc3ccc(OC)c(OC)c3OC)c3ccccc3n2)cc1OC`, the inhibition was 19%.

Consider `Cc1nnc(NC2=NCCCCC2)o1`, for which the inhibition was 37.9% (active).

In the case of `Cn1cccc1C(=O)N1CCc2ccccc2C1`, the inhibition was 19.1%.

With `CCC(C)c1ccc(NC(=S)N2CCCC2)cc1` (stereo not given), the inhibition was -2.6%.
